Active and inactive are the calls of the source.

This passage reports z-score and composite z-score results from PubChem BioAssay.

Streptavidin (Streptomyces avidinii), sequence (P22629 whole entry, looked up): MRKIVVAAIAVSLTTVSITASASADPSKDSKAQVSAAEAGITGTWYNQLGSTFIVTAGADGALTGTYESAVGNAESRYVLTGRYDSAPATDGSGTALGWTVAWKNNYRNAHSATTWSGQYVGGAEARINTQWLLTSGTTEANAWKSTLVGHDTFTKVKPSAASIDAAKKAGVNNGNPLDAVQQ

Test system in the first test: not listed separately
In words: CREB reporter modulators under forskolin, primary screen, cell-based, PC12, CRE-LacZ reporter, forskolin-stimulated (AID 1146).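 Note: PC12 cells with 6xCRE LacZ reporter stimulated by forskolin 10 µM; beta-galactosidase reporter signal reflecting CREB driven transcription.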 The following applies: luminescence, 4.5 h, higher = more signal, called active from +8 up or from −8 down.
With `CCOc1ccc(N2C(=O)CSC2c2cccc([N+](=O)[O-])c2)cc1` (stereo unspecified), the z-score was -1.34 (inactive).
As for `C=C(CCCC)/C(=C/C[C@H](OC(C)=O)c1ccccc1OCCO)c1cnc2ccccc2c1`, the z-score is 0.55 (inactive).
Same read-out and setting: next, `C=CC[C@]1(C(N)=O)COC(c2ccc(OCCCO)cc2)=N1`: 0.127 (inactive); `COCCOC(=O)N1C(=O)[C@@]2(c3cc(C#CC4=CCCCC4)ccc31)[C@H](C(N)=O)[C@H]1C(=O)O[C@H](c3ccccc3)[C@H](c3ccccc3)N1[C@@H]2c1ccc(O)cc1`: -0.438 (inactive); `O=C1O[C@@H](c2ccccc2)[C@@H](c2ccccc2)N2[C@@H](c3ccc(OCCO)cc3)[C@]3(C(=O)Nc4ccc(C#CC5=CCCCC5)cc43)[C@@H](C(=O)N3CCCCCCC3)[C@H]12`: 0.509 (inactive).
Turning to `COc1ccc([Si](C)(C)[C@@H]2[C@@H](CCn3cc([C@H](O)c4ccccc4)nn3)O[C@]3(C(=O)N(Cc4cccc(N5CCC5=O)c4)c4ccccc43)[C@H]2C)cc1`, the z-score is -0.144 (inactive).

The next test has as its target Streptavidin (Streptomyces avidinii) (UniProt P22629). Description: streptavidin binders on small-molecule microarray, primary screen, artefact control for SMM compound annotation, biophysical, 635/667 nm fluorescence (AID 1147).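 Note: signal reflects streptavidin binding to arrayed compounds as a control protein.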 The following applies: streptavidin binding, higher = more signal.
`COc1ccc([Si](C)(C)[C@@H]2[C@@H](CCO)O[C@]3(C(=O)N(Cc4cccc(N5CCOC5=O)c4)c4ccccc43)[C@H]2C)cc1` gave a composite z-score of 0.424.
Still for that read-out and setting: then `COCCOC(=O)N1C(=O)[C@@]2(c3ccccc31)[C@H](C(N)=O)[C@H]1C(=O)O[C@H](c3ccccc3)[C@H](c3ccccc3)N1[C@@H]2c1ccc(O)cc1`, with -0.432; and `O=C1C[C@@](C(=O)NCc2ccccc2)(c2ccc([N+](=O)[O-])cc2)[C@@H](c2ccc(CO)cc2)N1CC12CC3CC(CC(C3)C1)C2`, with -0.243.
On the same count and under the same terms, then `COCC(=C=CC[C@H](O)c1cccc(OCCO)c1)CCO`, with -0.33.
The compound `COCCCNC(=O)[C@@]1(Cc2ccccc2CN=[N+]=[N-])N=C(c2ccc(OCCCO)cc2)O[C@H]1c1ccccc1CN=[N+]=[N-]` had a composite z-score of 0.521.
As for `COC(=O)[C@]1(Cc2ccccc2)N=C(c2ccc(OCCCO)cc2)O[C@@H]1c1ccccc1N=[N+]=[N-]`, the composite z-score turned out to be 0.291.
In turn, `COC(=O)[C@@]1(Cc2ccc(F)cc2)[C@H]2c3cc(C(=O)N(C)C)n(Cc4ccc(C)o4)c3C[C@H]2CN1C(=O)c1ccccc1` registered a composite z-score of -0.649.
Same read-out and setting: then `CC(C)=CCCC(C)=CC(O)C1C=CC2C(=O)N(c3ccccc3)C(=O)C2N1Nc1ccc(C(C)C)cc1` (stereo unspecified), with 1.33; and `COc1ccccc1CN1C(=O)c2ccccc2[C@@H](C(=O)NCc2ccccc2)[C@@H]1c1ccc(CO)cc1`, with -0.515; and `CC#CC(=O)Oc1ccc(Br)cc1C=CC(=O)OCC`, with 0.119.
The same measure, in the same setting: next, `O=C(NC1CC1)[C@@H]1c2ccccc2C(=O)N(C2Cc3ccccc3C2)[C@H]1c1ccc(CO)cc1`: -0.286; `COCCCNC(=O)[C@@H]1c2ccccc2C(=O)N(Cc2ccccc2OC)[C@H]1c1ccc(CO)cc1`: -0.665.
Same read-out and setting: next, `O=C(O)[C@H](Cc1ccccc1)n1cc(-c2ccccc2)nn1`: 0.572.
`C=CC[C@]1(C(=O)NCc2ccccc2)N=C(c2ccc(OCCCO)cc2)O[C@H]1c1ccccc1CN=[N+]=[N-]` returned a composite z-score of 0.866.
For `CN1C(=O)C2C=CC(C(O)c3ccc(F)cc3)N(N(c3ccccc3)c3ccccc3)C2C1=O` (stereo unspecified), the composite z-score turned out to be 0.453.
On to `C=CCC(OC(C)=O)[C@@H]1[C@@H](N(Cc2ccc(-c3cccc(C(F)(F)F)c3)o2)C(=O)Cc2ccc(OC)cc2)c2cc(OCCCO)ccc2N1C(=O)c1ccc2ccccc2c1` (stereo partly specified), for which the composite z-score was -0.445.
Still for that read-out and setting: next, `CN(C)CCCCCCNC(=O)[C@@H]1C[C@@H]2C(=O)N[C@@H](CCCC[N+](C)(C)C)C(=O)N2[C@@H]1c1ccc(O)cc1`: -0.253; `CC(C)CNC(=O)[C@@]1(Cc2ccccc2I)c2ccccc2C(=O)N(Cc2ccccc2C(F)(F)F)[C@H]1c1ccc(CO)cc1`: -0.198.
`C=CC[C@]1(C(N)=O)N=C(c2ccc(OCCCO)cc2)O[C@H]1c1ccccc1` yielded a composite z-score of 0.186.
As to `COCCCNC(=O)[C@@]1(Sc2ccc(C)cc2)CC(=O)N(Cc2ccccc2Cl)[C@@H]1c1ccc(CO)cc1`, the composite z-score was 0.584.
`CCCC=C(CCC)[C@@H](NC(=O)OCC(C)C)c1ccccc1` yielded a composite z-score of 0.576.
The same measure, in the same setting: then `OCC1C=C(/C=C/c2ccccc2)CN1Cc1ccccc1Br` (stereo unspecified), with 0.828; and `CN1C(=O)C2C=CC(C(O)C=Cc3ccc([N+](=O)[O-])cc3)N(Nc3ccccc3)C2C1=O` (stereo unspecified), with 1.16; and `COC(=O)[C@@]1(Cc2ccccc2)[C@H]2c3cc(C(=O)N4CCCC4)n(Cc4ccc(O)c(OC)c4)c3C[C@H]2CN1C(=O)c1ccccc1`, with 0.211.
Same read-out and setting: next, `CN(C)CCCCCCNC(=O)[C@@H]1C[C@@H]2C(=O)N3CCC[C@H]3C(=O)N2[C@@H]1c1ccc(O)cc1`: -0.331; `C[N+](C)(C)CCCC[C@@H]1NC(=O)[C@H]2C[C@@H](C(=O)NCCCCCCNC(=O)CS)[C@@H](c3ccc(O)cc3)N2C1=O`: -1.48; `COC(=O)C(CC#Cc1ccc2c(c1)[C@]1(C(=O)N2)[C@H](c2ccccc2OCCO)N2[C@H](c3ccccc3)[C@H](c3ccccc3)OC(=O)[C@H]2[C@@H]1C(=O)O)C(=O)OC`: 0.517.
In turn, `NCCCCCNC(=O)[C@H]1C[C@H]2C(=O)N3CCC[C@H]3C(=O)N2[C@H]1c1ccc(O)cc1` registered a composite z-score of 1.23.
Still for that read-out and setting: next, `C=CCC(OC(C)=O)[C@@H]1[C@@H](N(Cc2ccc(-c3ccccc3)cc2)C(=O)Cc2ccc(F)cc2)c2cc(OCCCO)ccc2N1C(=O)c1ccc2ccccc2c1` (stereo partly specified): -0.0075.
`CCOc1ccc(N2C(=O)CSC2c2cccc([N+](=O)[O-])c2)cc1` (stereo unspecified) gave a composite z-score of 0.804.
Still for that read-out and setting: next, `C=C(CCCC)/C(=C/C[C@H](OC(C)=O)c1ccccc1OCCO)c1cnc2ccccc2c1`: 0.36; `C=CC[C@]1(C(N)=O)COC(c2ccc(OCCCO)cc2)=N1`: -0.266; `COCCOC(=O)N1C(=O)[C@@]2(c3cc(C#CC4=CCCCC4)ccc31)[C@H](C(N)=O)[C@H]1C(=O)O[C@H](c3ccccc3)[C@H](c3ccccc3)N1[C@@H]2c1ccc(O)cc1`: 1.14.
The compound `O=C1O[C@@H](c2ccccc2)[C@@H](c2ccccc2)N2[C@@H](c3ccc(OCCO)cc3)[C@]3(C(=O)Nc4ccc(C#CC5=CCCCC5)cc43)[C@@H](C(=O)N3CCCCCCC3)[C@H]12` displayed a composite z-score of 2.92.
Same read-out and setting: next, `COc1ccc([Si](C)(C)[C@@H]2[C@@H](CCn3cc([C@H](O)c4ccccc4)nn3)O[C@]3(C(=O)N(Cc4cccc(N5CCC5=O)c4)c4ccccc43)[C@H]2C)cc1`: 0.0185.
